Experimental findings from PubChem BioAssay (Tox21) are described below.

The structures appear in SMILES notation. “And” between values parts separate entries of the source, which are not always exact repeats. Equal entries are not always repeated. Records with an inconclusive call do not appear. The source made the active and inactive calls. Unless noted, calls come from the whole dose curve; as a rule, active = well fitted curve in the direction sought with a large enough effect in the repeat runs; inconclusive = weak or mixed curves; inactive = no such curve, though single readings can be large; an effect the other way counts as inactive or inconclusive.

The nature of assay [1]: qHTS assay for small molecules that induce genotoxicity in human embryonic kidney cells expressing luciferase-tagged ATAD5 (AID 651632). Note: nearly all actives have a fitted effect of over 15% in size. Note: potency is the fitted concentration of half-maximal effect. The following applies: HEK293T ATAD5-luciferase induction, 16 h; series mostly up to 83.3 µM. In a few lines: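 Quantitative HTS in HEK293T expressing luciferase-tagged ATAD5, whose levels rise upon DNA damage. Exposure ran 16 hr at 37C and 5% CO2, with luminescence read 30 min after Amplite addition at room temperature.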

A short description of assay [2]: qHTS assay for small molecule agonists of the p53 signaling pathway - cell viability (AID 651633; calls by dose curve; note: nearly all actives have a fitted effect of over 30% in size; note: potency is the fitted concentration of half-maximal effect). The following applies: p53RE-bla HCT-116 viability, ATP luminescence, 16 h; series mostly up to 83.3 µM. An outline of the steps:
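p53RE-bla cells were treated with compound for 16 hours at 37 C. Cytotoxicity was then measured as CellTiter-Glo luminescence after 30 min at room temperature.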
(Quantitative high-throughput screening tests each substance at several concentrations.)

The nature of assay [3]: qHTS assay for small molecules that induce genotoxicity in human embryonic kidney cells expressing luciferase-tagged ATAD5 - cell viability (AID 651634; calls by dose curve; note: nearly all actives have a fitted effect of over 25% in size). Particulars: HEK293T ATAD5-luc cells viability, CellTiter-Fluor, 15.5 h; series mostly up to 83.3 µM. In a few lines: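 After 15.5 hr incubation with compound at 37C, 5% CO2, HEK293T ATAD5-luciferase cells received CellTiter-Fluor reagent; fluorescence intensity was quantified following 30 min at 37C.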

The nature of assay [4]: qHTS assay for small molecule disruptors of the mitochondrial membrane potential - cell viability (AID 720634; calls by dose curve;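 note: human HepG2 liver cancer cells; nearly all actives have a fitted effect of over 20% in size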). The following applies: HepG2 viability, ATP luminescence (CellTiter-Glo), 1 h; series mostly up to 83.2 µM. An outline of the steps:
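ATP-based luminescent viability readout (CellTiter-Glo, 30 min, room temperature) in HepG2 cells multiplexed with the m-MPI membrane potential dye; compound exposure lasted 1 hr at 37 C.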

The nature of assay [5]: qHTS assay to test for compound auto fluorescence at 590 nm (red) in HepG2 cells (AID 720674). Particulars: HepG2 autofluorescence, red 540/590 nm, 1 h; series mostly up to 91.3 µM. In a few lines:
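HepG2 cells, 2,000 per well in MEM with 10% FBS, attached overnight at 37 C, then got 23 nL compound or DMSO. After 1 hr at 37 C, 5% CO2, red fluorescence was read at 540/590 nm against Rose Bengal sodium as reference.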

A short description of assay [6]: qHTS assay to test for compound auto fluorescence at 535 nm (green) in HepG2 cells (AID 720675). Particulars: green autofluorescence 485/535 nm, 1 h; series mostly up to 91.3 µM.
The nature of assay [7]: qHTS assay to test for compound auto fluorescence at 460 nm (blue) in HEK293 cells (AID 720678). Particulars: blue autofluorescence 405/460 nm; series mostly up to 91.3 µM. In a few lines:
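Measured: blue fluorescence (Ex 405/Em 460 nm) of compound-treated HEK293 cells, incubated overnight at 37C with 5% CO2 and scaled to triamterene equivalents.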

Assay [8] in a line: qHTS assay to test for compound auto fluorescence at 590 nm (red) in HEK293 cells (AID 720679). The following applies: red autofluorescence 540/590 nm; series mostly up to 91.3 µM. An outline of the steps:
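Using HEK293 cells at 2,000 per well, the screen added 23 nL of each compound after cell attachment and incubated overnight (37C, 5% CO2). The plate reader then captured red-label fluorescence, Ex/Em 540/590nm.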

Assay [9] in a line: qHTS assay for small molecule disruptors of the mitochondrial membrane potential (AID 720635). Note: potency is the fitted concentration of half-maximal effect. The following applies: HepG2 mitochondrial membrane potential, Mito-MPS dye ratio; series mostly up to 83.2 µM. In a few lines: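 HepG2 cells exposed to compound 1 hr at 37C, then Mito-MPS dye 30 min. Ratio read of aggregate (540/590 nm) versus monomer (490/535 nm) fluorescence.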
The nature of assay [10]: qHTS assay for small molecule agonists of the p53 signaling pathway (AID 651631; calls by dose curve; note: nearly all actives have a fitted effect of over 15% in size). The following applies: HCT-116 p53RE-bla reporter, beta-lactamase FRET ratio, 16 h; series mostly up to 73.3 µM. An outline of the steps: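 Stably transfected HCT-116 cells (beta-lactamase behind p53 response elements) get compounds after a 5 h settling period; 16 h later at 37 °C, FRET substrate is loaded and fluorescence read after 2 h.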

Take `FC(F)(F)C(Cl)Br` (stereo not drawn): the Potency entry in assay [1], in assay [2], in assay [3], in assay [4], in [5] and in assay [6] was “inactive” in each case. In addition, the Potency result in assay [8] is “inactive”. Also, the result in assay [7] was inactive.

Turning to `CCC(=O)O[C@H]1[C@H](O[C@@H]2[C@@H](C)[C@H](O[C@H]3C[C@@](C)(OC)[C@@H](O)[C@H](C)O3)[C@@H](C)C(=O)O[C@H](CC)[C@@](C)(O)[C@H](O)[C@@H](C)C(=O)[C@H](C)C[C@@]2(C)O)O[C@H](C)C[C@@H]1N(C)C`, the Potency entry in [1], in assay [3], in assay [4], in [5], in [6] and in assay [8] was “inactive” in each case. Also, the Potency in assay [2] is 13.3 µM (active). Further, the result in assay [7] was inactive.

On to `Cc1ccc(/C(=C\CN2CCCC2)c2ccccn2)cc1`, for which the Potency result in [2], in assay [4], in assay [5], in [6] and in assay [8] was “inactive” throughout. For the same molecule, the call in [7] was inactive.

For `CC1(C)C(C=C(Cl)Cl)C1C(=O)OCc1cccc(Oc2ccccc2)c1` (stereo not drawn), the Potency result in assay [1], in assay [2], in [3], in [4], in [5] and in assay [6] was “inactive” throughout. Besides, in assay [8], the Potency entry is “inactive”. In addition, the outcome in assay [7] was inactive.

As to `CC1(C)NC(=O)N(c2ccc([N+](=O)[O-])c(C(F)(F)F)c2)C1=O`, the Potency result in assay [1], in assay [2], in [3], in [4], in [5] and in [6] was “inactive” throughout. Moreover, the Potency entry in assay [8] was “inactive”. The outcome in assay [7] was inactive.

`Cc1ccc(N)c([N+](=O)[O-])c1`: the Potency entry in assay [1], in [2], in assay [3], in assay [4], in assay [5] and in assay [6] was “inactive” in each case. The Potency entry in assay [8] was “inactive”. Moreover, in assay [9], the Potency was 54.5 µM (active). Moreover, the outcome in assay [7] was inactive.

Take `Nc1ccc2c(c1)C(=O)c1ccccc1C2=O`: the Potency in [1] was 4.77 µM (active) and 7.7 µM (active); in [9], 268 nM (active) and 386 nM (active). Also, the Potency entry in assay [2], in assay [3], in assay [4], in assay [5], in [6] and in assay [8] was “inactive” each time. Further, the molecule was called inactive in assay [7].

On to `C[N+](C)(C)CCO`, for which the Potency entry in [1], in assay [2], in [3], in assay [4], in assay [5] and in assay [6] was “inactive” in each case. The Potency entry in assay [8] is “inactive”. Besides, the molecule was called inactive in assay [7].

With `CC(C)[C@@H]1CC[C@@H](C)CC1=O`, the Potency result in assay [10], in [2], in assay [3], in assay [4], in [5] and in [6] was “inactive” each time. Moreover, in [8], the Potency entry was “inactive”. Also, in assay [7], the molecule was classed as inactive.

On to `NCCN`, for which the Potency entry in assay [10], in assay [2], in assay [4], in [5], in assay [6] and in assay [8] was “inactive” each time. In assay [7], the result was inactive.

Turning to `CC(=O)Oc1c(C)c(C)c2c(c1C)CC[C@@](C)(CCC[C@H](C)CCC[C@H](C)CCCC(C)C)O2`, the Potency result in assay [10], in [2], in assay [4], in assay [9], in assay [5] and in [6] was “inactive” throughout. Besides, the Potency result in assay [8] is “inactive”. Further, in assay [7], the molecule was called inactive.

Take `CCC/C=C/C=O`: the Potency result in assay [1], in assay [2], in assay [3], in assay [4], in assay [5] and in assay [6] was “inactive” in each case. For the same molecule, the Potency result in assay [8] is “inactive”. Moreover, the outcome in [7] was inactive.

In the case of `CN(C)/N=N/c1nc[nH]c1C(N)=O`, the Potency result in [1], in [2], in assay [3], in assay [4], in [9] and in assay [5] was “inactive” in each case. For the same molecule, the Potency entry in [6] and in assay [8] was “inactive” in each case. In addition, in [7], the molecule was classed as inactive.

In the case of `OC[C@H]1O[C@@H]2O[C@H]3[C@H](O)[C@@H](O)[C@@H](O[C@H]4[C@H](O)[C@@H](O)[C@@H](O[C@H]5[C@H](O)[C@@H](O)[C@@H](O[C@H]6[C@H](O)[C@@H](O)[C@@H](O[C@H]7[C@H](O)[C@@H](O)[C@@H](O[C@H]1[C@H](O)[C@H]2O)O[C@@H]7CO)O[C@@H]6CO)O[C@@H]5CO)O[C@@H]4CO)O[C@@H]3CO`, the Potency result in assay [1], in assay [2], in assay [3], in assay [4], in [5] and in [6] was “inactive” each time. In addition, the Potency result in assay [8] was “inactive”. For the same molecule, the result in [7] was inactive.

Turning to `CCCCCCOCCOCCO`, the Potency result in [2], in [3], in assay [4], in assay [5], in assay [6] and in [8] was “inactive” each time. Moreover, the molecule was called inactive in assay [7].

With `O=C(CCCN1CCC(O)(c2ccc(Cl)cc2)CC1)c1ccc(F)cc1`, the Potency result in assay [10], in assay [2], in [4], in assay [5], in [6] and in assay [8] was “inactive” in each case. The outcome in assay [7] was inactive.

For `CN(Cc1cnc2nc(N)nc(N)c2n1)c1ccc(C(=O)N[C@@H](CCC(=O)O)C(=O)O)cc1`, the Potency result in assay [1], in assay [3], in assay [4], in [5], in assay [6] and in [8] was “inactive” in each case. Also, in assay [2], the Potency is 168 nM (active) and 48.6 nM (active).

`CCOC(=O)C(C)Oc1ccc(Oc2cnc3cc(Cl)ccc3n2)cc1` (stereo not drawn): the Potency result in assay [1], in [3], in [4], in assay [5], in assay [6] and in assay [8] was “inactive” in each case. In addition, the molecule was classed as inactive in assay [7].

Regarding `O=C(O)COCCN1CCN(C(c2ccccc2)c2ccc(Cl)cc2)CC1` (stereo not drawn), the Potency entry in assay [1], in assay [2], in assay [3], in assay [4], in assay [5] and in assay [6] was “inactive” in each case. Besides, the Potency entry in [8] was “inactive”. For the same molecule, the result in assay [7] was inactive.
